Hits are enriched below; roughly 0.54% of the tested compounds scored in any of these assays.
BioA inh – blocks M. tuberculosis BioA enzyme activity | purified M. tuberculosis BioA enzyme, plate reader | inhibition, % at 9.99 µM | actives 0.096% (n = 360,000); in the data active means inhibition above about 40%
FadD28 FP inh – blocks FadD28 binding to the bisubstrate probe | fluorescence polarization | actives 0.22% (n = 360,000) | inhibition, % at 12.5 µM; in the data active means inhibition above about 8.5%, passing the limit was not always enough
TcdB GH inh – blocks C. difficile toxin B glycohydrolase activity; P18177; actives 0.24% (n = 350,000); TcdB glycohydrolase enzymatic assay, plate reader; inhibition, % at 9.99 µM; in the data active means inhibition above about 10%
Vc quorum ag – induces V. cholerae light production without autoinducers; AID 588436; actives 0.16% (n = 350,000); V. cholerae BH1578 lux reporter, luminescence, 6 h; activation, % at 18.7 µM; in the data active means activation mostly above about 9.7%, no sharp cut-off
Numbers stand for hits; n = inactive; x = no result shown.

SMILES | BioA inh | FadD28 FP inh | TcdB GH inh | Vc quorum ag
CC(C)N1CC2=C(OC(N)=C(C#N)C2c2cccnc2)/C(=C/c2cccnc2)C1 (configuration not stated) | 43 | n | x | n
Cc1ccc(S(=O)(=O)NCc2ccccc2)cc1C(=O)NC1CCCCC1 | n | n | n | n
CC(=O)N(C)C[C@H]1Oc2ncc(C#CCC3CCCC3)cc2C(=O)N([C@@H](C)CO)C[C@H]1C | n | x | n | x
O=C1CCCC2=C1Sc1ccccc1N2 | n | n | 10 | n
CC(=O)Nc1ccc(S(=O)(=O)N2CCCC(C(=O)O)C2)cc1 (configuration not stated) | x | n | 18 | n
CCCCC[n+]1cccc2c3ccccc3ccc21 | x | n | n | n
CC(=O)Nc1cccc(/C(C)=N/Nc2ccc(S(=O)(=O)Nc3ccccc3C(=O)O)cc2[N+](=O)[O-])c1 | n | 19 | n | n
CCOC(=O)Cn1cc(/C=N/NC(=O)c2ccc(C#N)cc2F)c2ccccc21 | n | n | x | n
Oc1ccc(Cc2ccccc2Cl)c(O)c1 | n | n | 13 | n
Cc1sc(-n2c(C)cc(/C=C3\SC(=S)NC3=O)c2C)c(C#N)c1C | n | 17 | n | n
COc1ccc(S(=O)(=O)N(C)C[C@@H]2OCCCC[C@@H](C)Oc3ccc(NC(=O)NC4CCCCC4)cc3C(=O)N([C@H](C)CO)C[C@@H]2C)cc1 | n | x | n | x
CCN1C(=O)/C(=C/C=C2/Sc3ccccc3N2CCO)SC1=S | n | n | n | 236.1
CN(CCO)c1ccc(C=NNc2ccc([N+](=O)[O-])cc2S(=O)(=O)Nc2ccccc2C(=O)O)cc1 | n | 32 | n | n
Oc1c(N=Nc2ccc(F)cc2)ccc2ccccc12 | n | n | n | n
Cc1ccc(S(=O)(=O)N(C)C[C@@H]2Oc3ccc(NC(=O)CCCCCC(=O)Nc4ccccc4N)cc3C(=O)N([C@H](C)CO)C[C@H]2C)cc1 | x | x | n | x
O=C(CNS(=O)(=O)c1ccc([N+](=O)[O-])cc1)N/N=C\c1ccc(O)cc1 | n | n | 13.6 | n
COc1cccc(NC(=O)Nc2nc(SC)ns2)c1 | n | n | n | n
O=C(O)c1cc(-c2ccccc2Cl)n(-c2ccc(F)cc2)n1 | n | n | n | n
CCOC(=O)c1c(-c2ccc(C)s2)csc1NC(=O)c1cccs1 | n | 17 | x | n
Cc1nc(-c2ccccn2)nc(SCC(=O)c2ccc(F)cc2)c1Cl | x | n | 12 | n
CN1C(=O)c2cc(NC(=O)c3cccc(F)c3)ccc2OC[C@H]2O[C@H](CC(=O)NCC3CCCCC3)CC[C@H]21 | n | x | n | x
O=C(CCN1CCCCC1)N[C@@H]1CC[C@H](CCNC(=O)c2cc(Cl)cc(Cl)c2)O[C@H]1CO | n | x | n | x
Cc1cccc(Cc2c(C)nc3nc(SCC(=O)NCc4ccco4)nn3c2C)c1 | n | n | x | n
CCCC#Cc1ccc(CC[C@H]2O[C@H]3CC[C@@H](CO)O[C@H]3C[C@H]2n2cc(C(C)(C)O)nn2)cc1 | x | x | n | x
CNC[C@@H]1OCCCC[C@@H](C)Oc2ccc(NC(=O)Nc3ccccc3)cc2C(=O)N([C@H](C)CO)C[C@H]1C | n | x | n | x
SMILES | BioA inh | FadD28 FP inh | TcdB GH inh | Vc quorum ag
Cc1ccc(S(=O)(=O)Oc2cccc(/C=N/Nc3ccc(C(=O)O)cc3)c2)cc1 | n | 30.1 | 11.1 | n
Cc1cc(O)ccc1N=Cc1c(C(F)(F)F)[nH][nH]c1=O | x | n | 15 | n
C[C@H](NC(=O)C[C@@H]1C[C@@H]2c3cc(NC(=O)NC4CCCC4)ccc3O[C@@H]2[C@H](CO)O1)c1ccccc1 | n | x | n | x
CN(C)C(=O)[C@@]1(Cc2ccccc2)N=C(c2ccc(OCCCO)cc2)O[C@H]1c1ccccc1 | n | x | n | x
O=C(Nc1ccc(N2CCOCC2)c(Cl)c1)c1ccc(-n2cnnc2)cc1 | n | n | n | n
Cc1noc(C)c1NC(=O)Nc1ccc2c(c1)C(=O)N([C@@H](C)CO)C[C@@H](C)[C@@H](CN(C)S(=O)(=O)c1cccs1)O2 | n | x | n | x
Cc1nn(CCOc2ccccc2)c(=O)n1-c1ccccc1 | n | n | x | n
CCc1cccc2c(C(=O)COC(=O)c3cccc(S(=O)(=O)N(C)C4CCCCC4)c3)c[nH]c12 | x | 21.7 | n | n
CO[C@@H]1CN(C)C(=O)c2ccc(NC(=O)c3ccccc3)cc2OC[C@H](C)N(CC2CC2)C[C@@H]1C | n | x | n | x
O=C(C[C@@H]1CC[C@@H]2[C@H](COC[C@H](O)CN2C(=O)c2ccccn2)O1)NC1CCC1 | n | x | 12 | x
CN(c1ccccc1)S(=O)(=O)c1ccc2ccccc2c1 | n | n | n | n
CC(=O)c1cccc(NC(=O)NC2CCCCC2)c1 | n | n | n | n
O=C(O)C(Cc1ccccc1)N1C(=O)/C(=C/C=C/c2ccco2)SC1=S (configuration not stated) | n | 39 | n | n
O=C(Nc1nccs1)[C@@H]1[C@@H](CO)[C@@H]2Cn3c(ccc(-c4cccnc4)c3=O)[C@@H]2N1CC1CCCC1 | n | x | n | x

Compound activity: PubChem BioAssay, Broad Institute
